Shown is part of a subset that was picked to be rich in hits.
Giardia FBPA inh = inhibitors of Giardia lamblia fructose-1,6-bisphosphate aldolase; 0.71% of 290,000 active; purified Giardia FBPA; Potency, µM (titrated, usually from 59.6 µM), most hits filed as inhibitors; A8B2U2; AID 2451; also: nearly all actives have a fitted effect of over 55% in size
Target sequence (A8B2U2 whole entry, looked up): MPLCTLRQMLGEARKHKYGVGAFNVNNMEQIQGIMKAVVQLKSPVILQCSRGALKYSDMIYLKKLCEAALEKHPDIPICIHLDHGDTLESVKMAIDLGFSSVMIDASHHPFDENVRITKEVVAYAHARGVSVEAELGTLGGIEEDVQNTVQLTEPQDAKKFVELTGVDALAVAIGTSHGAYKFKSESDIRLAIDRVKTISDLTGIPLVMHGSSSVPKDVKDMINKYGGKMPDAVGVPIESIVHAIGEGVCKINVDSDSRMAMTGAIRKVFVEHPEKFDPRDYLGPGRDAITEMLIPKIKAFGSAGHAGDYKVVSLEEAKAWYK
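40 nM FBPA preincubated 10 min at RT with compound (up to 57.5 uM final), then substrate plus GAPDH/TPI/NAD/arsenate coupling and diaphorase/resazurin added. Fluorescence read after 20 min at RT, 525/598 nm.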
Tb PYK inh = inhibitors of Trypanosoma brucei pyruvate kinase; Q57TT1; TbPYK enzyme, Kinase-Glo Plus ATP luminescence, 45 min; Potency, µM (doses to about 76.8 µM), most hits filed as inhibitors; 0.12% of 410,000 active; AID 624173; also: nearly all actives have a fitted effect of over 50% in size
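Activity of T. brucei pyruvate kinase was followed by Kinase-Glo Plus luminescence after the enzyme reacted 45 min at room temperature with 130 uM ADP (final) and substrate. Test compounds were added before ADP at multiple concentrations.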
Cycloheximide cs = counter-screen hit for Shiga toxin inhibitors, cycloheximide; cell reporter, cycloheximide protein synthesis inhibition counterscreen; max response, %; 12% of 300,000 active; AID 2314; in the data active = max response mostly above about 13%, no sharp cut-off; inactive = mostly below about 14%; also: read at 38.3 µM for the half of the compounds with a filed dose
RE007 growth inh = less growth of the S. pombe RE007 Vpr strain; AID 651644; Potency, µM (highest dose often 92.2 µM), hits mostly inhibitors; S. pombe RE007 Vpr strain, BacTiter-Glo ATP luminescence, 24 h; 0.21% of 360,000 active; active = well fitted falling curve with a large enough effect; inconclusive = small, poorly fitted or top-dose-only effect; inactive = no such curve, though single readings can be large or run the other way; also: nearly all actives have a fitted effect of over 50% in size
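Fission yeast RE007 carrying one integrated HIV-1 vpr copy, seeded at OD 0.01 in PMG+AL medium with 23 nL pinned compound. Grown 24 h at 30 degrees; viability read by BacTiter-Glo luminescence after 5 min.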
LmPK inhibitor = inhibitors of Leishmania mexicana pyruvate kinase. 0.37% of 290,000 active. Q27686. purified LmPK, Kinase-Glo ATP luminescence, 1 h. Potency, µM (series often up to 57.5 µM), hits mostly inhibitors
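In 50 mM imidazole pH 7.2 with 7 mM MgCl2, LmPK (0.1 nM) turned over PEP (0.5 mM) and ADP (0.1 mM) for 1 h at room temperature. Luciferase read-out of ATP.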
Shiga inhibitor = blocks Shiga toxin action in Vero cells; inhibition, % at 38.7 µM; 9.2% of 290,000 active; Vero cells, Shiga toxin protein synthesis inhibition reporter; in the data active = inhibition mostly above about 28%, no sharp cut-off; inactive = mostly below about 43%
Numbers stand for hits; n = inactive; u = inconclusive; x = no result given; + = active, no number; [ ] = another dose, or the depositor's remark. Unless noted, calls follow the shape of the dose curve; as a rule, active = well fitted curve in the direction sought with a large enough effect; inconclusive = small, poorly fitted or top-dose-only effect, or another doubt; inactive = no such curve, though single readings can be large; an effect the other way counts as inactive or inconclusive.

SMILES	Giardia FBPA inh	Tb PYK inh	Cycloheximide cs	RE007 growth inh	LmPK inhibitor	Shiga inhibitor
CC(C)(C)S(=O)N1Cc2cc(C(=O)N[C@@H]3CCN(Cc4ccccc4)C3)nc(-c3cccc(-c4cc5ccccc5o4)c3)c2[C@@H]1CCO (stereo partly specified)	x	n	x	n	x	x
Cc1cc2nc(-c3cccc(NC(=O)c4ccc(Br)o4)c3C)oc2cc1C	n	n	24	n	n	n
CC(C)Oc1ccc(CNC(=O)CCCn2c(=O)c3cccn3c3cccnc32)cc1	x	n	x	x	x	x
COc1ccc(NC(=O)COC(=O)CNC(=O)c2cccs2)cc1Cl	x	n	x	n	x	x
Cc1c(C(=O)NCCC#N)sc(=O)n1Cc1ccccc1F	x	n	x	n[18.4 µM]	x	x
Cc1ccccc1N(CC(=O)N/N=C/c1ccccc1Cl)C(=O)c1ccccc1	n	n	n	n	n	n
O=C(COC(=O)c1ccccc1NC(=O)c1ccccc1)c1cccc([N+](=O)[O-])c1	n	n	n	n	n	n
COc1ccc(-c2cc3c(=O)n(CC(=O)NCc4ccccc4OC)ncn3n2)cc1	n	n	n	n	n	n
O=c1c2[nH]c3ccccc3c2ncn1C1CCCCC1	n	n	26	n	n	n
O=C(Nc1nccs1)c1ccc(COc2ccc(F)cc2)o1	n	n	32.3	n	n	n
O=C(N[C@@H](Cc1c[nH]c2ccccc12)C(=O)NC1CC1)c1ccccc1Cl	n	n	47	n	n	n
COc1ccc(NC(C)=O)cc1S(=O)(=O)NC(Cc1ccccc1)C(=O)NCc1ccccc1C (stereo unspecified)	n	n	15.5	n	n	n
COC(=O)c1ccc2c(c1)C(=O)/C(=C/c1ccc(C)cc1)O2	n	n	n	n	n	n
CSc1ccc(CN(C)CC(=O)Nc2c(F)cccc2F)cc1	20µM	n	n	n	n	n
NC(=O)C(=O)O	n	x	x	x	x	x
Fc1cccc(CSc2ccc(-c3cccs3)nn2)c1	x	n	x	x	x	x
CCOC(=O)CCNC(=O)c1ccc2nc(C3CCCCC3)oc2c1	n	n	17	n	n	n
N#C/C(=C\c1ccc(N2CCOCC2)c([N+](=O)[O-])c1)c1nc2ccccc2[nH]1	n	n	13	n	n	n
CCN(CC)CCN(C(=O)c1ccco1)c1nc2c(C)c(C)ccc2s1	x	n	x	x	x	x
COc1ccc(-c2nc3n(c2C)CCC3)cc1	n	n	27	n	n	71
O=C(NCc1ccccc1)c1ccc2nc(CCc3ccccc3)oc2c1	x	n	x	x	x	x
O=C(NC1CCCC1)c1cccc(Oc2ccccc2)c1	n	n	23	n	n	78
Oc1ccc(/C=N/Nc2nn3cnnc3c3ccccc23)cc1	n	n	n	n	14µM	n
COc1ccc(/C=C/C(=O)c2ccccc2O)cc1CN1CCOCC1	n	n	n	n	n	n
O=C(/C=C/c1ccc(O)cc1)c1ccc(NC2=C(N3CCCCC3)C(=O)c3ccccc3C2=O)cc1	u	n	59	n	n	160
SMILES	Giardia FBPA inh	Tb PYK inh	Cycloheximide cs	RE007 growth inh	LmPK inhibitor	Shiga inhibitor
COc1cc(NC(=O)CN2C(=O)c3ccccc3Sc3ccc(C(=O)N4CCCC4)cc32)cc(OC)c1	x	n	x	x	x	x
N#C/C(=C\c1ccncc1)c1nc2ccccc2[nH]1	n	n	32	n	n	106
COc1cccc(N=CC=C2OC(C)(C)C(C)(C)O2)c1	n	n	49	n	n	87
COc1ccc(C)cc1NC(=O)CSc1nnc(-c2cc(C)[nH]n2)n1N	x	n	n	n	n	n
O=c1c2c(nc3cc(-c4ccc(Cl)cc4)[nH]n13)CCS2	n	n	51	n	n	n
COc1ccc(Cc2nc3ccc(C(=O)N(C)C(C)c4ccon4)cc3o2)cc1 (stereo unspecified)	x	n	41	n	n	49
CCCCCCCN(c1ccccc1)[C@@H]1C[C@H]2CCCC(=O)N3CC[C@@H](C1)[C@@H]23	x	n	x	n	x	x
COCCCn1c(SCC(=O)Nc2ccc(C)cc2)nc2ccccc2c1=O	n	n	n	n	n	56
O=C(COc1ccc2ccccc2c1)Nc1ccncc1	n	n	27	u	n	27
O=C(/C=C/c1ccccc1F)c1cccc([N+](=O)[O-])c1	n	n	n	n	n	+
O=Cc1ccc(C(=O)OCC(=O)N2CCCC2)cc1	n	n	n	n	n	n
Cc1cccc(NC(=S)NCC23C=CC(O2)C2C(=O)N(c4ccc(Cl)cc4)C(=O)C23)c1 (stereo unspecified)	n	n	n	3.5µM	n	n
